# Source: PubChem BioAssay AID485341 (National Center for Advancing Translational Sciences (NCATS), 2010)
# Out of some 330,000 compounds screened, about 1,700 (0.52%) were called active. Calls come from the whole dose curve; as a rule, active = well fitted inhibition curve with a large enough effect; inconclusive = small, poorly fitted or top-dose-only effect; inactive = no such curve, though single readings can be large or run the other way. The full list was thinned out, with actives kept by preference.
# Target: Beta-lactamase (Escherichia coli (strain K12)) (UniProt P00811)
# Assay: qHTS Inhibitors of AmpC Beta-Lactamase (assay without detergent); note: nearly all actives have a fitted effect of over 20% in size
# Conditions: AmpC nitrocefin hydrolysis, absorbance 480 nm, 0.0001% Triton; series mostly up to 57.1 µM; activity change, negative = inhibition: at the top concentration
# Experimental: NIH Molecular Libraries Probe Production Network [MLPCN] NIH Chemical Genomics Center [NCGC] Assay Provider: Professor Brian Shoichet, UCSF Assay Overview: This aggregation profiling approach exploits the sensitivity of aggregate formation to detergent. Inhibition of b-lactamase is measured in the presence and absence of 0.01% Triton X-100. This particular assay had the prescence of 0.01% Triton X-100. See Pubchem assay "Promiscuous and Specific Inhibitors of AmpC Beta-Lactamase (assay without detergent)" for related screen. Compounds that inhibit only in the absence of detergent are considered likely promiscuous aggregators. A screen of 1,030 compounds was performed in Brian Shoichet's lab in 96-well format. AmpC activity was measured by following the absorbance at 480 nm. Nitrocefin is a chromogenic substrate: while nitrocefin is yellow (lmax 390 nm), the product of its hydrolysis is red (lmax 486 nm, 17,000 M-1). AmpC beta lactamase was provided by Shoichet Lab, UCSF.
# Buffer: 20 mM phosphate buffer, pH 7.0 Triton X-100: No Detergent screen: 0.0001%, Detergent screen: 0.01%. Reagents/Controls: Buffer in columns 3 and 4 as negative control (no enzyme). 5.3 nM AmpC in columns 1, 2, 5-48. Titration of UCSF compound 9 control (from 10 mM, then 1:2) pin-transferred to column 2. Column 1 is neutral (100% activity). Assay Steps: Six uL of reagents were dispensed to 1536-well Greiner black clear bottom plates. Compounds and controls (23 nL) were transferred via Kalypsys PinTool. The plates were incubated for 15 min at room temperature, and then 2 uL of 800 uM solution of nitrocefin was added to start the reaction. The plates were immediately transferred to and read every 20 seconds for 4 min on ViewLux (Perkin-Elmer) High-throughput CCD imager using 480 nm absorbance protocol. During dispense, reagent bottles were kept submerged into 4 deg C water bath. Keywords: NIH Roadmap, MLSCN, MLI, MLSMR, qHTS, NCGC, AmpC Beta-Lactamase, Aggregation
# Potency is the fitted concentration of half-maximal effect.
# Sequence of Beta-lactamase (Escherichia coli (strain K12)) (P00811 whole entry, looked up): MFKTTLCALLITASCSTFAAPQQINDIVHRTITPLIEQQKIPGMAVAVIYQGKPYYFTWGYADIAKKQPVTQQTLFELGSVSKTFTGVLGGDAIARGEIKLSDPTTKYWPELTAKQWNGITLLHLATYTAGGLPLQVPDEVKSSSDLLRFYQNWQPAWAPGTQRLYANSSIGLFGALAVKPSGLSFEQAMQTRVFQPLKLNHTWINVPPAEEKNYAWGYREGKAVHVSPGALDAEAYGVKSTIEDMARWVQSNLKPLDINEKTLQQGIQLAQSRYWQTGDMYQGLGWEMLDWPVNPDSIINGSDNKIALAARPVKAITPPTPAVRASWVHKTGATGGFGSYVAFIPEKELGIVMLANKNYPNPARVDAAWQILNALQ
SMILES,Potency,"activity change, negative = inhibition"
COC(=O)c1cc(C(=O)OC)cc(N2C(=O)CC(N3CCN(c4ccccc4)CC3)C2=O)c1 (stereo not given),–,11.2% (inactive)
COc1ccc(CCN2C(=O)N(c3ccc(OC)cc3)C(=O)C2CC(=O)Nc2ccc(OC)cc2)cc1 (stereo not given),–,-11.7% (inactive)
CN(CC(=O)NCC(c1ccccc1)N1CCCC1)S(=O)(=O)c1ccc(Cl)cc1 (stereo not given),–,96.8% (inactive)
C=CCn1c(SCCOc2ccc(OC)cc2)nnc1C(NC(=O)c1ccc(OC)cc1)C(C)C (stereo not given),–,3.24% (inactive)
O=C1CC(=O)N(Cc2ccccc2)C(=O)N1CCCCCCN1C(=O)CC(=O)N(Cc2ccccc2)C1=O,7.08 µM (active),–
COc1ccccc1NC(=O)COc1ccc(C(=O)OCC(=O)N(C(C)C)C(C)C)cc1OC,–,108% (inactive)
CCc1ccc(NC(=O)COC(=O)c2cccs2)cc1,–,-24.7% (inactive)
Cc1ccc(C(C)NC(=O)Cn2nc(C)c([N+](=O)[O-])c2C)cc1 (stereo not given),–,-16.3% (inactive)
C=CCNC(=O)COc1coc(CN2CCN(Cc3ccccc3)CC2)cc1=O,–,48.1% (inactive)
COc1cccc(NC(=O)CCc2nnc3ccc(N4CCC(C)CC4)nn23)c1,–,125% (inactive)
Cc1ccccc1CN1CCNC(=O)C1CC(=O)NCCC1=CCCCC1 (stereo not given),–,99.3% (inactive)
COc1cc(Cl)c(S(=O)(=O)N2CCN(Cc3ccc4c(c3)OCO4)CC2)cc1Cl,–,3.51% (inactive)
C=CCNC(=O)c1csc(-c2ccccc2)n1,–,-25.3% (inactive)
O=C(CC(NS(=O)(=O)c1ccc(Cl)cc1)c1ccco1)NC1CCCC1 (stereo not given),–,-46.4% (inactive)
CN1CCN(Cc2nc3c(c(=O)n(C)c(=O)n3C)n2Cc2cccc3ccccc23)CC1,–,19.2% (inactive)
COc1ccc(C2N3CC(C)(C)CN23)cc1 (stereo not given),–,-13.2% (inactive)
O=C(CN1C(=O)/C(=C\c2ccccc2F)SC1=S)Nc1nc2ccccc2s1,–,-33.9% (inactive)
CCN=C1S/C(=C\c2cc(Br)ccc2OCC(=O)OCC)C(=O)N1CC,–,3.25% (inactive)
O=C1/C(=C\c2ccccc2Cl)SC(=S)N1CCC(=O)N1CCCc2ccccc21,–,-9.24% (inactive)
Cc1cc(C)n(-c2ccc3nncn3n2)n1,–,-5.01% (inactive)
CCC(c1nnc(SCC(=O)NNC(=O)c2ccccc2)n1Cc1ccccc1)N(C)C (stereo not given),–,1.21% (inactive)
CN(C)/C=C(/C(=O)c1ccc(Cl)cc1)S(=O)(=O)c1ccccc1,–,-15.6% (inactive)

SMILES,Potency,"activity change, negative = inhibition"
COc1ccc(Cn2c(=S)[nH]c3cc(C(=O)NCCCN4CCOCC4)ccc3c2=O)cc1,–,35.1% (inactive)
O=C(COC(=O)c1ccc(O)cc1O)NNC(=O)c1cccs1,–,-14.2% (inactive)
CCCCn1c(=S)[nH]c2ccccc2c1=O,–,-26.7% (inactive)
COc1cc(NC(=S)NNC(=O)CC(C)C)c(OC)cc1Cl,–,-27% (inactive)
O=C(CCCN1C(=O)/C(=C\c2ccco2)SC1=S)Nc1cccc2ccccc12,11.2 µM (active),–
CC1CN(Cc2nc3c(c(=O)n(C)c(=O)n3C)n2Cc2cccc(Cl)c2)CC(C)O1 (stereo not given),44.7 µM (active),–
CSc1sc(C(=O)NNC(=O)c2ccc(Cl)cc2)c2c1C=CCC2,–,-47% (inactive)
O=C(CN1C(=O)/C(=C\c2ccc(C(F)(F)F)cc2)Sc2ccccc21)NCc1ccco1,10 µM (active),–
CCOC(=O)N1CCN(Cc2nc3c(c(=O)n(C)c(=O)n3C)n2Cc2ccccc2)CC1,–,-89.9% (inactive)
Cn1c(Cc2csc(N)n2)nnc1SC/C=C/c1ccccc1,–,-22.6% (inactive)
COc1ccc(S(=O)(=O)NC(CC(=O)NCc2ccccc2OC)c2ccco2)cc1 (stereo not given),0.316 µM (active),–
C=CCNC(=O)c1sc(SC)cc1-c1ccc(Cl)cc1,1 µM (active),–
C=CCn1c(C2CC(=O)N(c3ccc(C)cc3)C2)nc2ccccc21 (stereo not given),–,8.29% (inactive)
O=C(CCCN1C(=O)/C(=C/c2cccs2)SC1=S)Nc1ccc(O)cc1,–,-43.8% (inactive)
COc1ccc(OCCCC(=O)Nc2cccc(S(=O)(=O)N3CCCCCC3)c2)cc1,–,-8.29% (inactive)
COC(=O)c1ccccc1SC1CC(=O)N(c2cccc(C)c2)C1=O (stereo not given),7.08 µM (active),–
COc1cccc(NC(=O)COc2cccnc2[N+](=O)[O-])c1,–,-40.6% (inactive)
CC(C)N(c1ccccc1)c1ncnc(NCCC(=O)O)c1[N+](=O)[O-],0.316 µM (active),–
CCc1ccc(Oc2nc([N+](=O)[O-])nn2C)cc1,–,-10.1% (inactive)
COc1ccc(N(CC(=O)Nc2cccc3ccccc23)S(C)(=O)=O)c(OC)c1,–,33.5% (inactive)
CCc1ccccc1NC(=O)CSc1nnc([C@@H](NC(=O)OC(C)(C)C)C(C)CC)o1 (stereo not given in full),–,-2.18% (inactive)
COc1ccccc1NC(=O)[C@H](COCc1ccccc1)NC(=O)OC(C)(C)C,–,0.197% (inactive)

SMILES,Potency,"activity change, negative = inhibition"
CCN1CCN(CC(=O)c2cc(OC)c(OC)c(OC)c2)CC1,–,-9.84% (inactive)
CN(C)/C=C(/C(=O)c1ccc(F)cc1)S(=O)(=O)c1ccc(F)cc1,12.6 µM (active),–
Cc1c(NC(=O)CN2C(=O)C(=O)N(Cc3ccccc3)C2=O)c(=O)n(-c2ccccc2)n1C,–,-15.6% (inactive)
O=C(CCCN1C(=O)/C(=C\c2ccccc2)SC1=S)Nc1ccccc1O,11.2 µM (active),–
O=C(COC(=O)c1ccc(NS(=O)(=O)c2cccs2)cc1O)Nc1ccc(F)cc1,14.1 µM (active),–
O=C(CC1CCCCC1)NCc1ccco1,–,-0.34% (inactive)
CN(C)/C=C(/C(=O)c1ccccc1)S(=O)(=O)c1ccc(Cl)cc1,–,-33.1% (inactive)
COc1ccccc1CNC(=O)COC(=O)CNS(=O)(=O)c1ccc(NC(C)=O)cc1,–,-14.1% (inactive)
CC(=O)c1ccccc1NC(=O)CC1(CC(=O)O)CCCCC1,–,-18.6% (inactive)
COc1ccc(/C=C2/SC(=O)N(CCCCCC(=O)Nc3ccccc3C(=O)O)C2=S)cc1,–,-28.7% (inactive)
O=c1c2ccccc2[nH]c(=S)n1CCN1CCC(=C(c2ccc(F)cc2)c2ccc(F)cc2)CC1,3.16 µM (active),–
Cc1cccc(N2C(=O)CC(SC(N)=Nc3ccccc3)C2=O)c1 (stereo not given),–,-10.7% (inactive)
O=C(CN1C(=O)/C(=C/c2ccccc2F)Sc2ccccc21)NCc1cccnc1,–,131% (inactive)
CC(C)c1ccc(N(C(=O)c2ccco2)C(C(=O)NC2CCCC2)c2cccnc2)cc1 (stereo not given),–,30.8% (inactive)
COc1cccc(-c2coc3cc4oc(=O)c(CC(=O)O)c(C)c4cc23)c1,–,-22.6% (inactive)
COc1cc(CO)ccc1OCC(=O)Nc1cccc2ccccc12,14.1 µM (active),–
CC(=O)N/C(=C/c1ccc(OC(F)F)cc1)C(=O)O,–,-19.8% (inactive)
O=S(=O)(c1cccc2nonc12)N1CCN(c2cccc(Cl)c2)CC1,–,-29.9% (inactive)
Cc1ccc(OCC(=O)NC(C)c2ccccc2)c([N+](=O)[O-])n1 (stereo not given),–,7.38% (inactive)
C[C@@H](NC(=O)OC(C)(C)C)c1nnc(S(=O)(=O)Cc2ccccc2)o1,10 µM (active),–
O=C(O)CCCN1C(=O)C2C3c4ccccc4C(c4ccccc43)[C@@H]2C1=O (stereo not given in full),–,-5.32% (inactive)
